Data reported in PubChem BioAssay AID624496 (National Center for Advancing Translational Sciences (NCATS), 2012).
Records with an inconclusive call do not appear. Active and inactive are the calls of the source. Calls follow the shape of the dose curve; as a rule, active = well fitted inhibition curve with a large enough effect; inconclusive = small, poorly fitted or top-dose-only effect, or another doubt; inactive = no such curve, though single readings can be large or run the other way.

Target: D(2) dopamine receptor (Homo sapiens) (UniProt P14416)
Assay: HTS Assay for Allosteric Antagonists of the Human D2 Dopamine Receptor: SAR in Primary Assay.
Conditions: HEK293 T-REx D2 cells, calcium flux, dopamine EC80 antagonism; activity, negative = inhibition: at 41.8 µM (top of the series) unless noted
Excerpt: Dopamine receptors (DARs) are involved in the etiology and/or therapy of a number of neuropsychiatric and endocrine disorders. For instance, all receptor-based antiparkinsonian drugs work via stimulating the D2 DAR subtype whereas all FDA-approved antipsychotic agents are antagonists of this receptor. […] There are three different types of allosteric modulators that we are seeking, two of which will stimulate or augment receptor signaling, allosteric agonists and potentiators, while the third, allosteric antagonists, will attenuate receptor signaling. The present project is looking for compound antagonism after an EC80 addition of dopamine by tracking calcium flux in a […], inducible Hek293 Trex D2 cell line, which act through an allosteric site. NIH Chemical Genomics Center [NCGC] NIH Molecular Libraries Probe Centers Network [MLPCN] MLPCN Grant: NS064831 Assay Submitter (PI): David Sibley
Freshly passaged cells are plated in 1536 well black, clear bottom plates at a density of 4000 cells/well in 3 ul of complete media containing 1x tetracycline inducer. After an overnight incubation at 30 deg C in 5% CO2, cells are loaded with 2 ul of the no wash Calcium Assay Kit (ABD Bioquest) and incubated at room temperature for 30 to 90 minutes. Agonist read: A 10 cycle (1 second/cycle) baseline measurement is taken and then the FDSS online 1536 pintool delivers 23 nl of compound library (as well as dopamine controls) to the plate. The plate is measured for kinetically at 1 cycle/sec for 180 seconds. Following the 180 second read, 1 ul of an EC80 (negative modulation assay) is delivered by an onboard pipette head. Measurements are taken kinetically for an additional 180 seconds.

D(2) dopamine receptor (Homo sapiens), sequence (P14416 whole entry, looked up): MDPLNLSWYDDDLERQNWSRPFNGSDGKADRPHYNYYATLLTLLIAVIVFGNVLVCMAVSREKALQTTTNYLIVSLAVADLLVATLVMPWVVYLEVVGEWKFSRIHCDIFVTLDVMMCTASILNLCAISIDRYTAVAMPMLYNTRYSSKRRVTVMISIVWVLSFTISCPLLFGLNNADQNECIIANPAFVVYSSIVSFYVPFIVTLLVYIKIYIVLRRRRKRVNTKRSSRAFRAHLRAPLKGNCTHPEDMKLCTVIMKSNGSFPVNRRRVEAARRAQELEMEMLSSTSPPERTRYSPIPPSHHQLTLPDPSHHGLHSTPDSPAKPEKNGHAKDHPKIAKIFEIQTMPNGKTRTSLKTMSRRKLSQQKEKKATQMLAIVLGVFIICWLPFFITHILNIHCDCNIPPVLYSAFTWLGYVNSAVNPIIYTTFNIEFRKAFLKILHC

Structure (SMILES) | Potency | activity, negative = inhibition
CN1C(=O)c2ccccc2S(=O)c2ccc(C(=O)NCc3ccc(Br)cc3)cc21 (stereo unspecified) | 70.5 nM (active) | –
CCN1C(=O)c2ccccc2S(=O)c2ccc(NC(=O)Cc3ccc(F)cc3)cc21 (stereo unspecified) | 223 nM (active) | –
CCN1C(=O)c2ccccc2S(=O)c2ccc(C(=O)OCc3ccc(OC)cc3)cc21 (stereo unspecified) | inactive | –
COc1ccc(CNC(=O)c2ccc3c(c2)N(Cc2ccccc2)C(=O)c2ccccc2S3=O)cc1 (stereo unspecified) | 88.7 nM (active) | –
CN1C(=O)c2ccccc2[S@](=O)c2ccc(C(=O)NCCc3cccs3)cc21 | 280 nM (active) | –
CCN1C(=O)c2ccccc2[S@](=O)c2ccc(C(=O)N[C@H](C)c3ccc4ccccc4c3)cc21 | 70.5 nM (active) | –
COc1ccc(NC(=O)c2ccc3c(c2)N(C)C(=O)c2ccccc2S3=O)cc1 (stereo unspecified) | 11200 nM (active) | –
CCN1C(=O)c2ccccc2S(=O)c2ccc(NC(=O)Cc3ccc(OC)cc3)cc21 (stereo unspecified) | 705 nM (active) | –
COc1ccc(CNC(=O)c2ccc3c(c2)C(=O)c2ccccc2C3=O)cc1 | – | -113%
CN1C(=O)c2ccccc2S(=O)c2ccc(C(=O)NCc3ccc(Cl)cc3)cc21 (stereo unspecified) | 353 nM (active) | –
CCN1C(=O)c2ccccc2S(=O)c2ccc(C(=O)NCc3ccc(C(F)(F)F)cc3)cc21 (stereo unspecified) | 141 nM (active) | –
